Test results taken from PubChem BioAssay AID1159580 (chemical genetic matrix, 2015).
Screen size: about 5,500 compounds; about 2,000 (36%) were called active. About 18% were inconclusive and are not listed. No stated cut-off is given here; in the data, active means normalized growth mostly below about 0.91 (no sharp cut-off); inconclusive means no clear call, values can overlap the other calls; inactive means mostly above about 0.92. The list shows a part of the results.

Assay: chemical genetic growth profiling, strain panel (AID 1159580);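 further: tested at 20 µM; growth read once vehicle control cultures reached saturation at 30 °C; 1 = growth at the plate median or of vehicle wells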
Conditions: S. cerevisiae deletion strains, growth OD
[1] = locus YAR019C, strain CDC15, stronger effect = lower value
[2] = locus YBL105C, strain PKC1, stronger effect = lower value
[3] = locus YBR135W, strain CKS1, stronger effect = lower value
[4] = locus YBR136W, strain MEC1, stronger effect = lower value
[5] = locus YBR160W, strain CDC28, stronger effect = lower value
[6] = locus YDL017W, strain CDC7, stronger effect = lower value
[7] = locus YDL028C, strain MPS1, stronger effect = lower value
[8] = locus YDL101C, strain DUN1, stronger effect = lower value
[9] = locus YDL108W, strain KIN28, stronger effect = lower value
[10] = locus YDL214C, strain PRR2, stronger effect = lower value
[11] = locus YDR052C, strain DBF4, stronger effect = lower value
[12] = locus YDR226W, strain ADK1, stronger effect = lower value
[13] = locus YDR477W, strain SNF1, stronger effect = lower value
[14] = locus YER123W, strain YCK3, stronger effect = lower value
[15] = locus YER133W, strain GLC7, stronger effect = lower value
[16] = locus YFL009W, strain cdc4, stronger effect = lower value
[17] = locus YFL029C, strain CAK1, stronger effect = lower value
[18] = locus YFR003C, strain YPI1, stronger effect = lower value
[19] = locus YFR019W, strain FAB1, stronger effect = lower value
[20] = locus YFR028C, strain CDC14, stronger effect = lower value
[21] = locus YGR040W, strain KSS1, stronger effect = lower value
[22] = locus YGR052W, strain FMP48, stronger effect = lower value
[23] = locus YGR092W, strain DBF2, stronger effect = lower value
[24] = locus YHR030C, strain SLT2, stronger effect = lower value
[25] = locus YHR079C, strain IRE1, stronger effect = lower value
[26] = locus YHR082C, strain KSP1, stronger effect = lower value
[27] = locus YHR205W, strain SCH9, stronger effect = lower value
[28] = locus YIL147C, strain SLN1, stronger effect = lower value
[29] = locus YJL095W, strain BCK1, stronger effect = lower value
[30] = locus YJL128C, strain PBS2, stronger effect = lower value
[31] = locus YJL157C, strain FAR1, stronger effect = lower value
[32] = locus YJR016C, strain ILV3, stronger effect = lower value
[33] = locus YJR066W, strain TOR1 (second series), stronger effect = lower value
[34] = locus YJR066W, strain TOR1, stronger effect = lower value
[35] = locus YKL048C, strain ELM1, stronger effect = lower value
[36] = locus YKL067W, strain YNK1, stronger effect = lower value
[37] = locus YKL101W, strain HSL1, stronger effect = lower value
[38] = locus YKL193C, strain SDS22, stronger effect = lower value
[39] = locus YKL203C, strain TOR2, stronger effect = lower value
[40] = locus YLR113W, strain HOG1, stronger effect = lower value
[41] = locus YLR133W, strain CKI1, stronger effect = lower value
[42] = locus YLR403W, strain SFP1, stronger effect = lower value
[43] = locus YML070W, strain DAK1, stronger effect = lower value
[44] = locus YMR001C, strain CDC5, stronger effect = lower value
[45] = locus YMR205C, strain PFK2 (second series), stronger effect = lower value
[46] = locus YMR277W, strain FCP1, stronger effect = lower value
[47] = locus YNL006W, strain LST8, stronger effect = lower value
[48] = locus YNL020C, strain ARK1, stronger effect = lower value
[49] = locus YNL161W, strain CBK1, stronger effect = lower value
[50] = locus YNL183C, strain NPR1, stronger effect = lower value
[51] = locus YNL222W, strain SSU72, stronger effect = lower value
[52] = locus YNL307C, strain MCK1 (second series), stronger effect = lower value
[53] = locus YOL078W, strain AVO1, stronger effect = lower value
[54] = locus YOL136C, strain PFK27, stronger effect = lower value
[55] = locus YOR061W, strain CKA2, stronger effect = lower value
[56] = locus YOR119C, strain RIO1, stronger effect = lower value
[57] = locus YOR231W, strain MKK1, stronger effect = lower value
[58] = locus YOR329C, strain SCD5, stronger effect = lower value
[59] = locus YPL031C, strain PHO85, stronger effect = lower value
[60] = locus YPL153C, strain RAD53, stronger effect = lower value
[61] = locus YPL204W, strain HRR25, stronger effect = lower value
[62] = locus YPL209C, strain IPL1, stronger effect = lower value
[63] = locus YPL256C, strain CLN2, stronger effect = lower value
[64] = locus YPR025C, strain CCL1, stronger effect = lower value
[65] = locus YPR106W, strain ISR1, stronger effect = lower value
[66] = locus YPR111W, strain DBF20, stronger effect = lower value
[67] = strain TSCII, stronger effect = lower value

Measured: normalized growth

N#C/C(=N/Nc1ccc(Cl)cc1)C(N)=S
active: [1] 0.44 | [2] 0.434 | [3] 0.529 | [4] 0.513 | [5] 0.515 | [6] 0.616 | [7] 0.647 | [8] 0.345 | [9] 0.617 | locus YDL132W, strain cdc53, stronger effect = lower value 0.43 | [10] 0.176 | [11] 0.825 | locus YDR054C, strain cdc34, stronger effect = lower value 0.325 | [12] 0.57 | [13] 0.155 | [14] 0.197 | [15] 0.194 | [16] 0.468 | [17] 0.467 | [18] 0.644 | [19] 0.182 | [20] 0.577 | [21] 0.179 | [22] 0.204 | [23] 0.15 | [24] 0.208 | [25] 0.145 | [26] 0.206 | [27] 0.226 | [28] 0.627 | [29] 0.186 | [30] 0.628 | [31] 0.172 | [32] 0.574 | [33] 0.234 | [34] 0.244 | [35] 0.327 | [36] 0.167 | [37] 0.212 | [38] 0.42 | [39] 0.217 | [40] 0.275 | [41] 0.205 | [42] 0.175 | [43] 0.183 | [44] 0.475 | [45] 0.236 | [46] 0.352 | [47] 0.452 | [48] 0.182 | [49] 0.427 | [50] 0.185 | locus YNL207W, strain RIO2, stronger effect = lower value 0.515 | [51] 0.428 | [52] 0.177 | [53] 0.483 | [54] 0.199 | [55] 0.23 | [56] 0.225 | [57] 0.171 | [58] 0.515 | [59] 0.207 | [60] 0.193 | [61] 0.203 | [62] 0.601 | [63] 0.231 | [64] 0.611 | [65] 0.475 | [66] 0.583 | strain NNK1, stronger effect = lower value 0.471 | [67] 0.495

CC(C)(C)c1cc(C(=O)/C(C#N)=N\Nc2ccc(Cl)cc2)no1
active: [10] 0.253 | [13] 0.229 | [14] 0.146 | [15] 0.326 | [19] 0.116 | [21] 0.321 | [22] 0.281 | [23] 0.0911 | [24] 0.212 | [25] 0.106 | [26] 0.154 | [27] 0.043 | [29] 0.145 | [30] 0.396 | [31] 0.165 | [33] 0.237 | [34] 0.169 | [35] 0.172 | [36] 0.213 | [37] 0.106 | [39] 0.284 | [40] 0.156 | [41] 0.112 | [42] 0.149 | [43] 0.137 | [45] 0.137 | [48] 0.119 | [50] 0.294 | [52] 0.0976 | [54] 0.191 | [55] 0.103 | [56] 0.337 | [57] 0.0922 | [59] 0.105 | [60] 0.115 | [61] 0.115 | [63] 0.146 | [65] 0.842
inactive: [1] 0.959 | [2] 0.974 | [3] 0.952 | [4] 0.963 | [5] 0.966 | [6] 0.96 | [7] 0.95 | [8] 0.979 | [9] 0.962 | [11] 0.967 | [12] 0.952 | [16] 0.907 | [17] 0.95 | [18] 0.96 | [20] 0.958 | [28] 0.957 | [32] 0.914 | [38] 0.959 | [44] 0.958 | [46] 0.953 | [47] 0.981 | [49] 0.96 | [51] 0.966 | [53] 0.922 | [58] 0.975 | [62] 0.97 | [64] 0.961 | [66] 0.874 | [67] 0.948
